Screens (PubChem BioAssay)
TDP1 cell noCPT: qHTS for Inhibitors of human tyrosyl-DNA phosphodiesterase 1 (TDP1): qHTS in cells in absence of CPT; Potency, µM (doses to about 46.2 µM), hits mostly inhibitors; AID 686978, 2013; hit rate 15% among 420,000; DT40 Tdp1-/- hTDP1 cells, no CPT, ATP luminescence, 48 h; note: nearly all actives have a fitted effect of over 55% in size
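Chicken DT40 Tdp1-/- cells stably complemented with human TDP1 were seeded at 400 cells/well with DMSO in place of 20 nM camptothecin. After compound pinning, cells grew at least 48 hr at 37 °C; viability read by CellTiter-Glo luminescence.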
TDP1 cell CPT: DT40-hTDP1 cell growth loss with CPT | chicken DT40 Tdp1-/-;hTDP1 cells + 20 nM CPT, ATP luminescence, 48 h | hit rate 12% among 420,000 | Potency, µM (top dose mostly 46.2 µM), most hits filed as inhibitors | AID 686979; note: nearly all actives have a fitted effect of over 55% in size
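Cell growth measured by CellTiter-Glo luminescence after a minimum 48 h, 37 C compound exposure with 20 nM CPT in Tdp1-knockout DT40 cells stably expressing hTDP1, seeded 400/well; qHTS titration format.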
HT1080 IDH1KD tx: HT-1080 IDH1 knockdown cell toxicity (counter line). HT-1080 IDH1 knockdown viability, ATP luminescence, 48 h. Potency, µM (highest dose often 46.1 µM), hits mostly cytotoxic. hit rate 2% among 360,000. AID 686971
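In this qHTS, HT-1080 cells depleted of IDH1 are exposed for 48 h at 37 °C to compound titrations. Toxicity is scored from CellTiter-Glo luminescence, with DMSO as full viability and medium alone as none.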
IL-1B inflam inh: blocks inflammasome-driven IL-1 beta release | hit rate 4.7% among 360,000 | THP-1 LPS/ATP IL-1B secretion, AlphaLISA, 16 h; stronger effect = lower value | activity change, % at 57.5 µM; in the data active = activity change below about -50%; inconclusive = mostly about -30% to -49%
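Secreted IL-1B measured by AlphaLISA bead assay after 16 h compound exposure of THP-1 cells; compounds (final up to 57.5 uM) added 1 h before LPS (250 ng/mL) and ATP (1.25 mM) stimulation; lower signal means less secretion.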
HT1080NT lethal: kills 2HG-producing HT-1080-NT fibrosarcoma cells. Potency, µM (series often up to 46.1 µM), most hits filed as cytotoxic. hit rate 1.6% among 360,000. HT-1080-NT fibrosarcoma viability, CellTiter-Glo ATP luminescence, 48 h;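 note: NT is the 2HG producing partner of a matched IDH1 knockdown line; nearly all actives have a fitted effect of over 55% in size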
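Luminescent CellTiter-Glo readout after 48 hours of compound exposure at 37 degrees C defined viability of HT-1080-NT cells. Activity was normalized to DMSO wells and cell-free media wells; concentration-response curves were fitted and assigned curve classes.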
A number is an active result; i = inactive; ? = inconclusive; nt = not tested or not shown. In the library only some 19% were active in any assay of this set; here they are far more common. Unless noted, calls come from the whole dose curve; as a rule, active = well fitted curve in the direction sought with a large enough effect; inconclusive = small, poorly fitted or top-dose-only effect, or another doubt; inactive = no such curve, though single readings can be large; an effect the other way counts as inactive or inconclusive.

SMILES | TDP1 cell noCPT | TDP1 cell CPT | HT1080 IDH1KD tx | IL-1B inflam inh | HT1080NT lethal
CCC1CCCCN1CCCNC(=O)C1CCCN(S(=O)(=O)N2CC(C)CC(C)C2)C1 (stereo not drawn) | i | i | i | i | i
Clc1ccccc1-c1nnc(SCc2nc(-c3ccccc3)no2)n1-c1ccccc1 | 7.3µM | 18µM | nt | nt | nt
O=c1nc2sc3ccccc3n2c(=O)n1-c1ccc(Cl)cc1 | 20.6µM | ? | i | i | i
O=C1OCC2=C1C(c1ccccc1)CC(=O)N2c1ccc(F)cc1 (stereo not drawn) | i | i | i | i | i
CC(=O)Nc1cccc(-c2ccnc3c2CC(C(=O)Nc2ccc(F)c(Cl)c2)O3)c1 (stereo not drawn) | 18µM | 18µM | ? | i | ?
CCc1nc2ccc(C(=O)N3CCN(c4ccc([N+](=O)[O-])cc4)CC3)cc2nc1CC | ? | 16µM | i | ? | ?
COc1ccccc1CNC(=O)c1ccc(OCc2c(C)noc2C)c(OC)c1 | i | i | i | i | i
Cc1ccc(-n2nc(C)c(C(=O)NCCCN3CCN(c4cccc(Cl)c4)CC3)c2-n2cccc2)cc1 | 5.8µM | 8.2µM | nt | nt | nt
Cc1ccc2nc(-c3cccc(NS(C)(=O)=O)c3)cc(-c3ccccc3)c2c1 | ? | ? | i | -100.5 | i
COc1ccc(CNC(=O)CSc2nc3ccc(C)cc3[nH]2)cc1 | ? | ? | i | i | i
O=C(O)[C@@H]1CC(O)CN1C(=O)CCc1c[nH]c2ccccc12 (stereo partly drawn) | i | i | i | i | i
O=C(OCC(=O)N1CCN(c2ccccc2)CC1)c1ccccc1NCCO | i | i | i | i | i
Cc1cccc2sc(N(CCCN(C)C)C(=O)COc3ccccc3)nc12 | i | i | nt | nt | nt
CCOC(CNC(=O)c1cccn2c(=O)c3cc(Cl)ccc3nc12)OCC | 13µM | 12µM | i | i | i
Cc1cccc(NC(=S)Nc2cccc(C)n2)n1 | 5.2µM | ? | i | i | i
CCOc1ccc(C(c2c(NC(=O)c3ccccc3)sc(C)c2C)N2CCN(CCO)CC2)cc1 (stereo not drawn) | 18µM | 21µM | ? | -67 | ?
COc1ccc(C(=O)N(Cc2ccco2)Cc2ccc(C)o2)cc1 | 21µM | 21µM | nt | nt | nt
CCOC(=O)N1CCN(c2c(-c3ccccc3)c3cc(Cl)ccc3[nH]c2=O)CC1 | ? | ? | i | ? | i
Cc1ccc2c(=O)c(C(=O)c3ccccc3)cn(CC(=O)Nc3ccccc3)c2n1 | i | i | nt | nt | nt
Cc1noc(C)c1S(=O)(=O)Nc1ccc2c(c1)C(=O)N([C@H](C)CO)C[C@H](C)[C@@H](CN(C)S(=O)(=O)c1ccccc1)O2 | i | i | i | i | i
Cc1ccccc1C(=O)NCC(=O)OC(C)C(=O)Nc1cccc(S(=O)(=O)N2CCOCC2)c1 (stereo not drawn) | i | i | i | i | i
CC1=C(C(=O)OCCOC(C)C)C(c2cc3c(cc2Br)OCO3)CC(=O)N1 (stereo not drawn) | ? | 16.4µM | i | i | i
CC(Sc1nnc(-c2ccccc2)c(-c2ccccc2)n1)C(=O)N1CCc2ccccc21 (stereo not drawn) | 16µM | ? | i | i | i
O=C(O)c1cn(C2CC2)c2cc(N3CCN(S(=O)(=O)c4ccc5c(c4)OCCO5)CC3)c(F)cc2c1=O | 15µM | 15µM | ? | i | ?
O=C(COc1ccccc1Cl)Nc1nc(-c2ccc(F)cc2)ns1 | i | i | nt | nt | nt
SMILES | TDP1 cell noCPT | TDP1 cell CPT | HT1080 IDH1KD tx | IL-1B inflam inh | HT1080NT lethal
O=C(/C=C/[C@H]1O[C@@H](n2cnc3c(NC(=O)c4ccccc4)ncnc32)[C@H](O)[C@@H]1O)NCCCN1CCCC1=O | i | i | i | i | i
COc1ccccc1C(C)NC(=O)c1cc(=O)[nH]c2ccccc12 (stereo not drawn) | i | i | i | i | i
COc1ccc2[nH]cc(CCNc3ccnc(-c4ccccc4Cl)n3)c2c1 | 12µM | ? | nt | nt | nt
Cc1cccc(C(=O)Nc2sc(C(=O)N3CCCC3)c(C)c2C#N)c1 | ? | ? | i | i | i
Cc1cc2oc(C(=O)N(Cc3ccccc3)C3CCS(=O)(=O)C3)c(C)c2cc1C (stereo not drawn) | 16µM | 26µM | i | i | i
CCC1(CC)Cc2ccccc2-c2nc(-c3ccccc3)oc(=O)c21 | 16µM | ? | i | i | i
CC1(C)N=C(N)N=C(N)N1c1ccc(OCCCOc2ccccc2)c(Cl)c1 | 2.3µM | 1.8µM | 2.1µM | ? | ?
CC(C)C1C(=O)N(Cc2cn(CCC3OCCO3)nn2)CCS(=O)(=O)N1Cc1ccc(-c2ccc(Cl)cc2)cc1 (stereo not drawn) | 4.1µM | 3.3µM | ? | ? | 18µM
CC(=O)OCC(=O)C1(O)CCC2C3CCC4=CC(=O)CCC4(C)C3(Cl)C(O)CC21C (stereo not drawn) | ? | ? | i | i | i
Cc1ccc(-n2ncc3c(N4CCN(C)CC4)ncnc32)cc1Cl | 21µM | ? | nt | nt | nt
O=C(Cn1ncc2c3ccccc3n(Cc3cccc(Cl)c3)c2c1=O)NC1CCCCCC1 | 6.5µM | 8.2µM | nt | nt | nt
Cc1cnc(C(=O)Nc2ccc(C)c(S(=O)(=O)N(C)C)c2)cn1 | 15µM | ? | i | i | i
O=C(NCCc1ccc(F)cc1)Nc1ccc2c(c1)OCO2 | ? | 18µM | i | ? | i
O=C(NC(=O)c1ccccc1O)c1ccc(C(F)(F)F)cc1 | 7.3µM | 12µM | 15µM | -69 | 13µM
CCOC(=O)CSc1nc2cc(OC)c(OC)cc2cc1C#N | 18µM | ? | nt | nt | nt
O=C(O)C1SCCN1S(=O)(=O)c1ccc(N=NN2CCOCC2)cc1 (stereo not drawn) | i | i | i | i | i
Fc1ccc(NC(=S)Nc2ccc3nccnc3c2)cc1 | 18µM | 16µM | i | i | i
Cc1ccc(-c2csc3nc[nH]c(=S)c23)cc1C | 20.6µM | 7.31µM | 20.6µM | i | ?
CC(=O)OCC(=O)C1(O)CCC2C3CC(C)C4=CC(=O)C=CC4(C)C3(F)C(O)CC21C (stereo not drawn) | i | i | ? | nt | i
NC(=O)CC1(c2ccccc2)CCCCC1 | i | i | i | i | i
CCOC(=O)c1ccc(NC(=O)c2cccc(S(=O)(=O)N3CCOCC3)c2)cc1 | 12µM | ? | i | i | i
Cc1c(N=Cc2ccc(Br)s2)cccc1[N+](=O)[O-] | i | i | i | i | ?
CC1(C)NC(=O)N(CC(=O)N2CCN(S(=O)(=O)c3cc(Cl)ccc3Cl)CC2)C1=O | i | i | i | i | i
Cc1ccc(C)c(N2CCN(c3ncnc4c3cnn4-c3ccccc3)CC2)c1 | ? | ? | i | i | i
Cc1cccc(NC(=S)NC2CCCCC2)n1 | ? | 26µM | i | i | ?
Cc1ccc2c(c1)[C@@H]1CN(C)CC[C@@H]1N2S(=O)(=O)c1ccc(F)cc1 | ? | ? | i | i | i
O=C(c1ccc2c(c1)[nH]c(=S)n1c3ccccc3nc21)N1CCN(c2cccc(Cl)c2)CC1 | 18.4µM | 18.4µM | i | i | i
Cn1nccc1C(=O)NC1CC(C)(C)Cc2c1cnn2-c1ccc(F)cc1 (stereo not drawn) | ? | ? | i | i | i
O=C(CSc1nc2c(cnn2-c2ccc(F)cc2)c(=O)[nH]1)Nc1ccccc1C(F)(F)F | i | i | nt | nt | nt
CCOC(=O)NNc1ccccc1 | i | i | 3.7µM | i | 4.1µM
